# Values quoted from earlier work, collected in PubChem BioAssay AID977608.
# In all, about 4,300 compounds went through this assay and about 4,300 (100%) were called active. Cut-off not given; nearly all actives show IC50 up to about 1400 µM. The set was probably picked from earlier hits. This is one part of the list.
# Experiment: literature IC50 values for PDB complexes, PDB-derived complexes (AID 977608)
# Conditions: PDB protein-ligand complexes
smiles,measurement,setting,value
O=C(Cc1ccccc1)Nc1nnc(CC=S)s1,IC50,"protein: human glutaminase, PDB entry 3vp1",3300 nM (active)
COc1cc(-c2ccc(NNc3ccc4c(S(O)(O)O)cc(S(O)(O)O)c(N)c4c3O)c(OC)c2)ccc1N=Nc1ccc2c(S(O)(O)O)cc(S(O)(O)O)c(N)c2c1O,IC50,"protein: Macrophage migration inhibitory factor, PDB entry 3u18",810 nM (active)
O=c1cc([C@H]2CCN[C@@H](Cc3ccccc3)C2)o[nH]1,IC50,"protein: plasminogen kringle 1, PDB entry 4cik",370 nM (active)
C[C@@]1(c2cc(NC(=O)c3ccc(Cl)cn3)ccc2F)C[C@@H]2C[C@@H]2C(N)N1 (stereo not given in full),IC50,"protein: BETA-SECRETASE 1, PDB entry 4bfd",96 nM (active)
CN(C)c1ccc2c(c1)CCN(c1cccc(-c3cc(Nc4ccc(C(=O)N5CCOCC5)cn4)c(=O)n(C)c3)c1CO)C2=O,IC50,"protein: Tyrosine-protein kinase BTK, PDB entry 4rfy",100 nM (active)
CC(=O)N[C@@H](Cc1cncn1CCCCCCCCc1ccccc1)C(=O)N[C@@H](CO)C(=O)N[C@H](C(N)=O)[C@@H](C)O[P+](O)(O)O,IC50,"protein: Serine/threonine-protein kinase PLK1, PDB entry 4rcp",4420 nM (active)
C[C@@H](O[P+](O)(O)O)[C@H](NC(=O)[C@H](CO)NC(=O)[C@H](Cc1cncn1CCCCCCCCc1ccccc1)NC(=O)CCNC(=O)c1ccc(CO)cc1)C(N)=O,IC50,"protein: Serine/threonine-protein kinase PLK1, PDB entry 4whh",40 nM (active)
C[C@H](O[P+](O)(O)O)[C@H](NC(=O)[C@H](CO)NC(=O)[C@H](Cc1cncn1CCCCCCCCc1ccccc1)NC(=O)CCCNC(=O)c1ccccc1)C(N)=O,IC50,"protein: Serine/threonine-protein kinase PLK1, PDB entry 4whl",400 nM (active)
O=C(C/C=C1\C=C(C(=O)c2ccc(F)cc2)C=N1)C[C@@H](O)C(=O)O,IC50,"protein: DNA nucleotidylexotransferase, Tdt core, PDB entry 4iqu",580 nM (active)
O=C(NO)c1coc(-c2ccccc2C(F)(F)F)n1,IC50,"protein: METHIONINE AMINOPEPTIDASE, PDB entry 4a6v",1900 nM (active)
CN1CCN(c2ccc(N=C3CC(=O)N(c4ccc(Cl)cc4)N=C3c3ncn[nH]3)cc2)CC1,IC50,"protein: MEMBRANE PRIMARY AMINE OXIDASE, PDB entry 4bty",20 nM (active)
COC1=CC2=C(C(=O)C1)C(=O)O[C@@H](C)CCCC(=O)[C@@H](O)[C@@H](O)C/C=C/2,IC50,"protein: Mitogen-activated protein kinase 1, PDB entry 3w55",80 nM (active)
COC1=CC2=C(C(=O)C1)C(=O)O[C@H](C)CCCC(=O)[C@@H](O)[C@@H](O)C/C=C/2,IC50,"protein: Mitogen-activated protein kinase 1, PDB entry 2E14",80 nM (active)
NC(=O)c1cccc(N)c1,IC50,"protein: Tankyrase-2 TNKS2, PDB entry 4pml",30000 nM (active)
CCOc1ccc2cc(-c3nn(C(C)(C)C)c(N)c3C(N)=O)cnc2c1,IC50,"protein: Calmodulin-domain protein kinase 1 CDPK1, PDB entry 4ona",7 nM (active)
CN(C)CCOc1ccc(-c2cc3c(NCCc4ccc(NC(=O)Nc5ccccc5)cc4)ncnc3o2)cc1,IC50,"protein: Aurora kinase A (T288D mutation), PDB entry 4jbo",24 nM (active)
O=C(Nc1ccccc1)Nc1ccc(CCNc2ncnc3oc(-c4ccc(OCCN5CCC(O)CC5)cc4)cc23)cc1,IC50,"protein: Aurora kinase A (T288D mutation), PDB entry 4jbp",41 nM (active)
CC(C)(O/N=C(\C(=O)N[C@H](C=O)[C@@H](CNC(=O)NCc1cc(=O)c(O)cn1O)NS(O)(O)O)c1csc(N)n1)C(=O)O,IC50,"protein: Penicillin-binding protein 3, PDB entry 4l0l",54 nM (active)
CN1CCN(c2nc(O)c(Cc3ccc(Cl)c(Cl)c3)s2)CC1,IC50,"protein: Ectonucleotide pyrophosphatase/phosphodiesterase family member 2, PDB entry 3wav",180 nM (active)
CCN1CCN(c2nc(O)c(Cc3ccc(Cl)c(Cl)c3)s2)CC1,IC50,"protein: Ectonucleotide pyrophosphatase/phosphodiesterase family member 2, PDB entry 3waw",580 nM (active)
c1ccc2c(c1)[nH]c1cncnc12,IC50,"protein: DUAL SPECIFICITY PROTEIN KINASE TTK, PDB entry 4bi0",58600 nM (active)
Cc1cccc(Cc2nn(C(C)(C)C)c3ncnc(N)c23)c1,IC50,"protein: Proto-oncogene tyrosine-protein kinase Src, PDB entry 4lgg",3 nM (active)
O=CN1CCN(c2nc(-c3ccccc3)ns2)CC1,IC50,"protein: Fatty-acid amide hydrolase 1, PDB entry 4hbp",3.8 nM (active)
N=CCNC(=O)[C@@H]1C[C@@H](S(=O)(=O)c2ccccc2)C[C@H]1C(=O)N1CCOCC1,IC50,"protein: CATHEPSIN S, PDB entry 4bsq",0.7 nM (active)
C=C1CC[C@@H](O[C@H]2C[C@@](O)([C@H](C)NC(=O)c3[nH]c(C)c(Cl)c3Cl)[C@H](O)[C@@H](C)O2)[C@@H]2C=C[C@H](C)[C@H](/C(O)=C3/C(=O)[C@H](C(C)C)N([C@@H]4O[C@@H](C)[C@@H](OC(N)=O)[C@@H](OC(C)=O)[C@H]4OC)C3=O)[C@@H]12,IC50,"protein: DNA GYRASE SUBUNIT B GyrB24, PDB entry 4urm",9 nM (active)
same,IC50,"protein: DNA TOPOISOMERASE IV, B SUBUNIT ParE43, PDB entry 4url",500 nM (active)
C/C=C\NC(=O)Nc1nc2cc(-c3cccnc3)c(=O)n(CCC(C)C)c2s1,IC50,"protein: Topoisomerase IV subunit B, PDB entry 4mot",50 nM (active)
COc1cc(-c2n[nH]c3ccc(C[C@@H](C#N)C(=O)NC(C)(C)CO)cc23)cc(OC)c1OC,IC50,"protein: Ribosomal protein S6 kinase alpha-3 (T493M muation), PDB entry 4jg8",2.5 nM (active)
O=C1N=Nc2nnc(-c3c(-c4ccccc4)nn4ccccc34)cc21,IC50,"protein: Insulin receptor (K1278N mutation), PDB entry 4ibm",1800 nM (active)
Cc1ccccc1S(=O)(=O)N(CCN(Cc1cncn1C)c1ccc(C=N)cc1)CC1CCN(C(=O)OC(C)(C)C)CC1,IC50,"protein: CaaX farnesyltransferase alpha subunit Ram2, PDB entry 4lnb",275 nM (active)
COc1ccccc1-c1noc2nc(C)[nH]c(=O)c12,IC50,"protein: Class III chitinase ChiA1, PDB entry 4tx6",2600 nM (active)
CC[C@H](C)[C@H](NC(=O)[C@@H](c1cc(Cl)cc(Cl)c1)N(C)C)C(=O)NCc1ccnc(C=N)n1,IC50,"protein: Protease AVP8, PDB entry 4pis",60 nM (active)
COc1ccc([C@]2(C)CCSC(N)N2)cc1 (stereo not given in full),IC50,"protein: BETA-SECRETASE 1, PDB entry 4bek",41200 nM (active)
Cc1ccc(-c2cc3c(NC([P+](O)(O)O)[P+](O)(O)O)ncnc3s2)cc1,IC50,"protein: Farnesyl pyrophosphate synthase, human FPPS, PDB entry 4jvj",22 nM (active)
O[P+](O)(O)C(Nc1ncnc2sc(-c3ccc(C4C=C4)cc3)cc12)[P+](O)(O)O,IC50,"protein: Farnesyl pyrophosphate synthase, human FPPS, PDB entry 4l2x",39 nM (active)
